An excerpt weighted towards active compounds, which were near 2.1% of everything screened.
Sa RN4220 lethal = kills Staphylococcus aureus RN4220 | AID 1259311 | inhibition, % (test concentration not listed) | 330,000 compounds, 0.33% hits | S. aureus RN4220 growth, OD600, 16 h; in the data active = inhibition above about 85%;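 also: plate controls were untreated cells for no effect and reference antibiotic for full effect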
Sa ugtP lethal = kills S. aureus RN4220 lacking UgtP. S. aureus RN4220 ugtP deletion, OD600 growth, 16 h. growth inhibition, % (concentration not given with the values). 330,000 compounds, 0.54% hits; in the data active = growth inhibition above about 68%;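 also: plate controls were untreated wells for no effect and antibiotic for full effect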
CCHF vOTU inh-1 = blocks the CCHF virus ovarian tumor domain protease. 370,000 compounds, 0.55% hits. AID 651958. inhibition, % at 11.5 µM. CCHFV vOTU protease, Pep-AMC fluorescence; also: 0% = vehicle wells with enzyme and 100% = no enzyme wells
PrPC TRFRET = reduces human prion protein on the cell surface; P04156; cell surface PrPC, TR-FRET read-out; inhibition, % at 13.8 µM; 370,000 compounds, 0.43% hits; AID 720596; in the data active = inhibition above about 24%; also: 0% = median of the test wells and 100% = reference compound wells
PrP UTR inh = suppresses PrP 5' UTR mRNA reporter expression | cell-based PrP 5' UTR mRNA reporter, plate reader | inhibition, % (test concentration not listed) | 340,000 compounds, 0.35% hits; in the data active = inhibition above about 52%; also: 0 = median of the neutral control wells
PfHsp40 rescue = restores yeast growth despite PfHsp40 toxicity | S. cerevisiae expressing PfHsp40, growth rescue, ATP luminescence | growth rescue, % at 12.5 µM | 340,000 compounds, 0.68% hits; in the data active = growth rescue above about 28%, passing the limit was not always enough;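 also: yeast W303a lacking pdr1 and pdr3 grown in galactose medium; growth measured after three days at 30 °C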
CCHF vOTU inh-2 = CCHFV vOTU protease inhibition, confirmation | shares compounds with CCHF vOTU inh-1 | Recombinant CCHFV vOTU, Pep-AMC fluorescence | inhibition, % at 11.5 µM | 1,900 compounds, 17% hits
PrPC TRFRET cf = cell surface PrPC inhibition, TR-FRET confirmation | shares compounds with PrPC TRFRET | cell surface PrPC level | inhibition, % at 13.8 µM | 1,500 compounds, 65% hits | AID 743200; in the data active = inhibition above about 25%
LD9 tox = counter-screen for PrPc inhibitors: cytotoxicity in LD9 cells; shares compounds with PrPC TRFRET; luminescence viability; inhibition, % at 13.8 µM; 1,500 compounds, 29% hits; in the data active = inhibition above about 9.5%
Numbers without * were called inactive; . = no result given. Rule as the data show it, unless noted: active = inhibition above about 30%; inactive = the rest.

SMILES	Sa RN4220 lethal	Sa ugtP lethal	CCHF vOTU inh-1	PrPC TRFRET	PrP UTR inh	PfHsp40 rescue	CCHF vOTU inh-2	PrPC TRFRET cf	LD9 tox
CCCCCCCCCCCCCCCC[n+]1cccc2ccccc21	99*	97*	44*	40*	10	6	70*	51*	55*
CC(=O)Nc1ccc2c(O)cc(S(=O)(=O)O)cc2c1	-2	-6	12	-8	-15	-1	.	.	.
CCCCCCCCCCCCCCCC[n+]1ccccc1	100*	100*	38*	28*	10	1	37*	39*	36*
CN1CCN(C(c2ccc(C(F)(F)F)cc2)c2cc(Cl)c3cccnc3c2O)CC1 (stereo not drawn)	.	.	7	8	.	.	.	.	.
CCN(c1cccc(C(F)(F)F)c1)S(=O)(=O)c1ccc2c(c1)CCN2C(C)=O	21	4	42*	80*	-2	0	2	18	-4
COC(=O)c1sc2ncn(CC(=O)NCCc3ccc(OC)c(OC)c3)c(=O)c2c1C	-5	-4	-2	3	21	-1	.	.	.
CCC1(C)Cc2ccccc2-c2[nH]c(=S)[nH]c(=O)c21 (stereo not drawn)	-3	4	8	90*	-19	0	.	120*	-8
CC(C)Cc1ccc(C(C)C(=O)Nc2ccc(O)cc2)cc1 (stereo not drawn)	10	14	30*	28*	-3	0	2	21	0
Cn1c(=O)oc2cc(S(=O)(=O)N3CCC(C(=O)N4CCN(c5ccccc5)CC4)CC3)ccc21	1	8	2	5	-26	1	.	.	.
CCc1nnc(N/N=C/c2cc(Br)c(O)cc2O)n1N	.	.	96*	-2	-68	1	14	.	.
CN(C)CCCNC(=O)c1ccccn1	1	1	-1	-2	-11	0	.	.	.
CCC1C(OC(=O)NCc2ccccc2)CC2CCN3C(=O)CCCC1C23 (stereo not drawn)	4	7	.	.	.	.	.	.	.
CC1(C(=O)Nc2cccc(OC(F)(F)F)c2)Cc2c(-c3ccc4c(c3)OCO4)ccnc2O1 (stereo not drawn)	.	.	31*	4	.	.	-11	.	.
O=C(O)C(=Cc1ccccc1[N+](=O)[O-])c1ccc2c(c1)OCO2	.	.	-16	27*	.	.	.	0	-7
O=C(Nc1ccccc1C(=O)Nc1ccc2c(c1)OCO2)c1ccco1	6	-1	9	-5	-16	1	.	.	.
Cc1ccccc1C(=O)N1CCN(c2ccc(NC(=O)c3ccc4c(c3)OCO4)cc2)CC1	1	5	-13	34*	16	2	.	30*	13*
CN1CCC(=O)N(C(COc2ccccc2)Cc2ccccc2)CC1 (stereo not drawn)	2	-1	.	.	.	.	.	.	.
O=C1C(=O)N(CCCn2ccnc2)C(c2ccc(Cl)cc2)/C1=C(\O)c1ccc2c(c1)OCCO2 (stereo not drawn)	-2	-4	48*	32*	-12	2	-12	12	-4
CC1OC(CC(=O)O)CC2=C1C(=O)c1c(O)cccc1C2=O (stereo not drawn)	.	.	93*	71*	46	-7	98*	86*	98*
CN(C)c1ccc(-c2[nH][nH]c(=O)c2NC(=O)c2ccccn2)cc1	.	.	113*	1	.	.	2	.	.
COc1ccc(S(=O)(=O)Nc2cccc3c2OC(CN(C)S(=O)(=O)c2cn(C)cn2)C(C)CN(C(C)CO)C3=O)cc1 (stereo not drawn)	8	0	.	.	.	.	.	.	.
CCOc1ccc(S(=O)(=O)N2CCCCC2)cc1NC(=O)c1cccnc1OCC	9	-2	11	-4	16	-1	.	.	.
CC1CCc2sc(C(=O)Nc3ccc(C(N)=O)cc3)cc2C1 (stereo not drawn)	-2	2	10	70*	-64	0	.	44*	0
CCCCn1c(NC(=O)c2ccco2)c(C(=O)OCC)c2nc3ccccc3nc21	34	-9	55*	-10	-23	0	-97	.	.
NC(N)=NS(=O)(=O)c1ccc(NC(=S)NC(=O)c2sc3ccccc3c2Cl)cc1	3	11	-5	36*	-15	-1	.	77*	-7
SMILES	Sa RN4220 lethal	Sa ugtP lethal	CCHF vOTU inh-1	PrPC TRFRET	PrP UTR inh	PfHsp40 rescue	CCHF vOTU inh-2	PrPC TRFRET cf	LD9 tox
CC(C)OCCCNC(=O)c1c(N)n(N=Cc2cccs2)c2nc3ccccc3nc12	11	-17	.	.	.	.	.	.	.
CC(C)(O)C1CC[C@@](C)(C2CC[C@]3(C)C2C(O)CC2[C@@]4(C)CCC(O)C(C)(C)C4C(OC4OC(CO)C(O)C(O)C4OC4OC(CO)C(O)C(O)C4O)C[C@]23C)O1 (stereo partly drawn)	-1	-3	.	.	.	.	.	.	.
CCOc1ccccc1C(=O)Nc1ccc2nc(C)[nH]c(=O)c2c1	.	.	7	26*	.	.	.	4	2
O=[N+]([O-])c1ccccc1C=NNc1nnc(-c2ccccc2)c(-c2ccccc2)n1	5	-4	.	.	.	.	.	.	.
O=C(C1=CC(c2csc3ccccc23)CC(OCCCCO)O1)N1CCN(Cc2ccccc2)CC1 (stereo not drawn)	3	6	.	.	.	.	.	.	.
COc1ccc2c(c1)C(=O)N(c1ccccc1OC)C(=O)C2	2	9	6	-8	-12	1	.	.	.
O=C(C1=CC(c2ccc(Br)cc2)CC(OCc2ccc(CO)cc2)O1)N1CCN(Cc2ccccc2)CC1 (stereo not drawn)	16	4	.	.	.	.	.	.	.
O=S(=O)(c1ccccc1)N(CC(F)(F)F)c1ccc(C(O)(C(F)(F)F)C(F)(F)F)cc1	.	.	34*	33*	.	.	0	14	-3
COc1cc(N)c(C(O)c2nccc3cc(OC)c(OC)cc23)cc1OC (stereo not drawn)	-6	-7	5	-8	-5	-1	.	.	.
Nc1ccc2c(c1)C(=O)C(=O)c1ccccc1-2	98*	98*	101*	64*	-37	0	97*	61*	99*
COc1cccc2cc(C(=O)C3=C(O)C(=O)N(CCN(C)C)C3c3ccc(Cl)cc3)oc12 (stereo not drawn)	3	1	-9	41*	-36	0	.	52*	-3
O=C1Cc2ccccc2C(=O)N1	.	.	116*	-6	.	.	94*	.	.
CN(N)c1nc(C(F)(F)F)nc2ccccc12	5	3	4	9	-16	0	.	.	.
CN(C1=C(NC(=O)c2ccccc2)C(=O)c2ccccc2C1=O)C1CCS(=O)(=O)C1 (stereo not drawn)	32	48	89*	-46	-19	-1	78*	.	.
COc1ccccc1N(C(C)=O)C1=C(Cl)C(=O)c2ccccc2C1=O	.	.	91*	6	.	.	83*	.	.
CCCC(=O)Nc1ccc(C(=O)NN=Cc2cccnc2)cc1	4	6	.	.	.	.	.	.	.

Source: PubChem BioAssay (several laboratories)
